Test results from PubChem BioAssay AID1159580 (chemical genetic matrix, 2015).
“And” between values parts separate entries of the source, which are not always exact repeats. Equal entries are not always repeated. Screen size: about 5,500 compounds; about 2,000 (36%) were called active. Not shown: some 18% with an inconclusive outcome. No stated cut-off is given here; in the data, active means normalized growth mostly below about 0.91 (no sharp cut-off); inconclusive means no clear call, values can overlap the other calls; inactive means mostly above about 0.92. Some of the results follow.

Assay: chemical genetic growth profiling, strain panel (AID 1159580);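 further: tested at 20 µM; growth read once vehicle control cultures reached saturation at 30 °C; 1 = growth at the plate median or of vehicle wells; lower values mean less growth of the strain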
Settings: S. cerevisiae deletion strains, growth OD

Measured: normalized growth

CCN(CC)Cc1ccc(Nc2ccnc3cc(Cl)ccc23)cc1O
active: locus YDR392W, strain spt3, active compounds read low 0.737
inactive: locus YAL021C, strain ccr4, active compounds read low 0.986 | locus YAL026C, strain drs2, active compounds read low 1.03 | locus YAL030W, strain snc1, active compounds read low 1 | locus YBL061C, strain skt5, active compounds read low 1.03 | locus YBR009C, strain hhf1, active compounds read low 0.96 | locus YBR021W, strain FUR4, active compounds read low 0.995 | locus YBR023C, strain chs3, active compounds read low 1.03 | locus YBR171W, strain sec66, active compounds read low 1.05 | locus YBR229C, strain ROT2, active compounds read low 1 | locus YBR231C, strain swc5, active compounds read low 0.989 | locus YBR279W, strain paf1, active compounds read low 1.01 | locus YCL011C, strain gbp2, active compounds read low 1 | locus YCL016C, strain dcc1, active compounds read low 1.02 | locus YCL029C, strain bik1, active compounds read low 1 | locus YCL061C, strain MRC1, active compounds read low 1.01 | locus YCL069W, strain vba3, active compounds read low 1.02 | locus YCR088W, strain abp1, active compounds read low 1.03 | locus YDL005C, strain med2, active compounds read low 1.04 | locus YDL035C, strain GPR1, active compounds read low 1.01 | locus YDL040C, strain nat1, active compounds read low 1 | locus YDL074C, strain BRE1, active compounds read low 1 | locus YDL101C, strain DUN1, active compounds read low 1.01 | locus YDL185W, strain tfp1, active compounds read low 0.997 | locus YDL192W, strain arf1, active compounds read low 0.999 | locus YDR001C, strain nth1, active compounds read low 1.03 | locus YDR069C, strain doa4, active compounds read low 1.01 | locus YDR101C, strain arx1, active compounds read low 0.988 | locus YDR137W, strain rgp1, active compounds read low 1.07 | locus YDR150W, strain NUM1, active compounds read low 1.01 | locus YDR159W, strain sac3, active compounds read low 0.941 | locus YDR162C, strain NBP2, active compounds read low 1.02 | locus YDR195W, strain ref2 0.971 | locus YDR297W, strain sur2, active compounds read low 1.02 | locus YDR318W, strain mcm21, active compounds read low 1 | locus YDR334W, strain swr1, active compounds read low 1.02 | locus YDR335W, strain msn5, active compounds read low 1.03 | locus YDR388W, active compounds read low 0.998 | locus YDR502C, strain sam2, active compounds read low 0.997 | locus YEL003W, strain gim4, active compounds read low 1.01 | locus YEL037C, strain rad23, active compounds read low 1.03 | locus YEL061C, strain CIN8 (second series), active compounds read low 1.01 | locus YEL061C, strain CIN8, active compounds read low 1 | locus YER015W, strain faa2, active compounds read low 1 | locus YER016W, strain bim1, active compounds read low 1.03 | locus YER110C, active compounds read low 0.999 | locus YER111C, strain swi4, active compounds read low 1.03 | locus YER155C, strain BEM2 (second series), active compounds read low 0.865 | locus YER155C, strain BEM2, active compounds read low 1 | locus YER167W, strain BCK2, active compounds read low 1.01 | locus YFR010W, strain ubp6, active compounds read low 0.992 | locus YGL078C, strain dbp3, active compounds read low 1 | locus YGL086W, strain mad1, active compounds read low 0.996 | locus YGL167C, strain pmr1, active compounds read low 1.01 | locus YGL173C, strain kem1, active compounds read low 0.991 | locus YGL227W, strain vid30, active compounds read low 1.01 | locus YGL240W, strain doc1, active compounds read low 0.958 | locus YGL248W, strain PDE1, active compounds read low 1.01 | locus YGL253W, strain hxk2, active compounds read low 1.01 | locus YGR078C, strain PAC10, active compounds read low 1 | locus YGR135W, strain pre9, active compounds read low 0.994 | locus YGR229C, strain SMI1, active compounds read low 1.02 | locus YGR252W, strain gcn5, active compounds read low 0.96 | locus YHR013C, strain ard1, active compounds read low 0.96 | locus YHR027C, strain rpn1, active compounds read low 1.01 | locus YHR030C, strain SLT2, active compounds read low 1.01 | locus YHR079C, strain IRE1 (second series), active compounds read low 0.999 | locus YHR079C, strain IRE1, active compounds read low 1.07 | locus YHR094C, strain hxt1, active compounds read low 0.998 | locus YHR129C, strain ARP1, active compounds read low 1 | locus YHR142W, strain chs7, active compounds read low 1.03 | locus YHR200W, strain rpn10, active compounds read low 0.997 | locus YIL066C, strain RNR3, active compounds read low 1.02 | locus YIL073C, strain SPO22, active compounds read low 1.01 | locus YIL125W, strain kgd1, active compounds read low 1 | locus YIR030C, strain dcg1, active compounds read low 0.997 | locus YJL092W, strain hpr5, active compounds read low 1.01 | locus YJL095W, strain BCK1 (second series), active compounds read low 1.01 | locus YJL095W, strain BCK1, active compounds read low 1 and 1.05 | locus YJL115W, strain asf1, active compounds read low 1.04 | locus YJL129C, strain trk1, active compounds read low 1.01 | locus YJL134W, strain LCB3, active compounds read low 1.01 | locus YJL154C, strain vps35, active compounds read low 1.02 | locus YJL164C, strain tpk1, active compounds read low 1 | locus YJL166W, strain qcr8, active compounds read low 0.992 | locus YJL168C, strain set2, active compounds read low 1 | locus YJL187C, strain SWE1 (second series), active compounds read low 1 | locus YJR043C, strain POL32, active compounds read low 0.996 | locus YJR066W, strain TOR1, active compounds read low 0.992 | locus YJR075W, strain HOC1, active compounds read low 1.01 | locus YKL009W, strain mrt4, active compounds read low 0.997 | locus YKL068W, active compounds read low 0.996 | locus YKL085W, strain MDH1 (second series), active compounds read low 0.995 | locus YKL085W, strain MDH1, active compounds read low 0.995 | locus YKL160W, strain elf1, active compounds read low 1.04 | locus YKL190W, strain CNB1, active compounds read low 1.01 | locus YKR001C, strain vps1, active compounds read low 0.999 | locus YKR026C, strain gcn3, active compounds read low 1.03 | locus YKR091W, strain srl3, active compounds read low 1.02 | locus YLL001W, strain dnm1, active compounds read low 1.01 | locus YLL026W, active compounds read low 1.02 | locus YLL041C, strain sdh2, active compounds read low 1.03 | locus YLR027C, strain aat2, active compounds read low 1.01 | locus YLR039C, strain RIC1, active compounds read low 1.01 | locus YLR058C, strain SHM2, active compounds read low 1.01 | locus YLR102C, strain apc9, active compounds read low 0.993 | locus YLR113W, strain HOG1, active compounds read low 1.06 | locus YLR221C, strain rsa3, active compounds read low 0.987 | locus YLR258W, strain gsy2, active compounds read low 1.03 | locus YLR262C, strain YPT6 (second series), active compounds read low 1.02 | locus YLR262C, strain YPT6, active compounds read low 1.06 | locus YLR268W, strain sec22, active compounds read low 0.993 | locus YLR320W, strain mms22, active compounds read low 0.939 | locus YLR330W, strain CHS5, active compounds read low 1.01 | locus YLR342W, strain FKS1 (second series), active compounds read low 0.984 | locus YLR342W, strain FKS1, active compounds read low 1.01 | locus YLR357W, strain rsc2, active compounds read low 1.06 | locus YLR370C, strain arc18, active compounds read low 1.02 | locus YLR371W, strain rom2, active compounds read low 1 | locus YLR384C, strain iki3, active compounds read low 1.01 | locus YLR418C, strain cdc73, active compounds read low 0.98 | locus YML016C, strain PPZ1, active compounds read low 1 | locus YML032C, strain rad52, active compounds read low 0.99 | locus YML120C, strain ndi1, active compounds read low 1.02 | locus YML124C, strain tub3, active compounds read low 1.01 | locus YMR058W, strain fet3, active compounds read low 0.93 | locus YMR078C, strain ctf18, active compounds read low 1 | locus YMR125W, strain sto1, active compounds read low 1.05 | locus YMR129W, active compounds read low 1.02 | locus YMR205C, strain PFK2, active compounds read low 0.983 | locus YMR223W, strain ubp8, active compounds read low 1 | locus YMR231W, strain pep5, active compounds read low 1.01 | locus YMR307W, strain GAS1, active compounds read low 1.01 | locus YNL067W, strain RPL9B, active compounds read low 1 | locus YNL071W, strain lat1, active compounds read low 1.03 | locus YNL128W, strain TEP1, active compounds read low 1.02 | locus YNL153C, strain GIM3, active compounds read low 0.987 | locus YNL183C, strain NPR1, active compounds read low 1 | locus YNL209W, strain ssb2, active compounds read low 1.01 | locus YNL233W, strain BNI4, active compounds read low 1 | locus YNL248C, strain rpa49, active compounds read low 1.03 | locus YNL250W, strain rad50, active compounds read low 0.997 | locus YNL271C, strain bni1, active compounds read low 1.03 | locus YNL298W, strain CLA4, active compounds read low 1.01 | locus YNL307C, strain MCK1, active compounds read low 0.997 | locus YNL322C, strain KRE1 (second series), active compounds read low 1.05 | locus YNR049C, strain mso1, active compounds read low 1.01 | locus YNR052C, strain pop2, active compounds read low 1 | locus YOL006C, strain TOP1, active compounds read low 1.04 | locus YOL012C, strain htz1 1.13 | locus YOL147C, strain pex11, active compounds read low 0.996 | locus YOR001W, strain rrp6, active compounds read low 0.995 | locus YOR061W, strain CKA2, active compounds read low 1.01 | locus YOR069W, strain VPS5, active compounds read low 1 | locus YOR070C, strain gyp1, active compounds read low 1.02 | locus YOR080W, strain dia2, active compounds read low 1.01 | locus YOR083W, strain WHI5, active compounds read low 0.986 | locus YOR106W, strain vam3, active compounds read low 1.05 | locus YOR136W, strain idh2, active compounds read low 0.995 | locus YOR144C, strain elg1, active compounds read low 0.99 | locus YOR184W, strain ser1, active compounds read low 0.992 | locus YOR231W, strain MKK1, active compounds read low 1.05 | locus YOR265W, strain rbl2, active compounds read low 1 | locus YOR270C, strain vph1, active compounds read low 1.05 | locus YOR290C, strain snf2, active compounds read low 1.02 | locus YOR316C, strain cot1, active compounds read low 0.997 | locus YPL051W, strain arl3, active compounds read low 1.01 | locus YPL078C, strain atp4, active compounds read low 1.03 | locus YPL106C, strain sse1, active compounds read low 1.05 | locus YPL240C, strain hsp82, active compounds read low 1.02 | locus YPL241C, strain CIN2, active compounds read low 1.01 | locus YPL256C, strain CLN2, active compounds read low 1.01 | locus YPR119W, strain clb2, active compounds read low 1 | locus YPR141C, strain kar3, active compounds read low 1.01 | locus YPR163C, strain tif3, active compounds read low 1.01 | locus YPR167C, strain met16, active compounds read low 1 | strain wtn01, active compounds read low 1
